# Laboratory results from the supplement of paper PMC9399229.
# Where a name gives a salt, the structure may show the parent alone. ± gives the standard deviation of the averaged measurements. In all, about 1,900 compounds were measured (“relative cell viability (CellTiter-Glo), compound alone”: median about 1, lowest 2% from about 0.16 on). The sample as a whole holds a higher share of the lowest values than the screen did.
# System: Hep3B
# Assay: relative cell viability (CellTiter-Glo), compound alone (fraction); higher = more viable cells (less growth inhibition)
# Details: cabozantinib 0 µM; 4 days
row,Structure (SMILES),relative cell viability
1,CCCCc1nc2cc(/C=C/C(=O)NO)ccc2n1CCN(CC)CC [Pracinostat (SB939)],0.155 ± 0.046
2,Cc1ccc(S(=O)(=O)c2ccc([N+](=O)[O-])o2)cc1,0.2656 ± 0.0026
3,O=[N+]([O-])c1cn2c(n1)OC[C@@H](OCc1ccc(OC(F)(F)F)cc1)C2,1.05 ± 0.064
4,COC(=O)CC[C@H](NC(=O)[C@H](CC(=O)OC)NC(=O)OCc1ccccc1)C(=O)N[C@H](C(=O)N[C@@H](CC(=O)OC)C(=O)CF)C(C)C,1.25 ± 0.12
5,CC(C)(Cc1ccc2ccccc2c1)NC[C@@H](O)COc1cccc(Cl)c1C#N,1.09 ± 0.051
6,O=C(NCC1(c2nc(-c3ccccc3)cs2)CCOCC1)c1cccc(-c2noc(C(F)(F)F)n2)c1,1.1 ± 0.12
7,Clc1ccc(NN=C(c2ccccc2)c2ccccn2)nc1,0.0829 ± 0.0081
8,O=C(Nc1cccc(Cl)c1)c1ccccn1,0.9222 ± 0.0036
9,COc1ccc(CCc2nc3cc(-c4c(C)noc4C)ccc3n2C[C@H](C)N2CCOCC2)cc1Cl,0.925 ± 0.092
10,"CNC(=O)[C@H](Cc1c[nH]c2ccccc12)NC(=O)[C@@H](CC(=O)NO)CC(C)C [Ilomastat (GM6001, Galardin)]",1.05 ± 0.021
11,Cc1ccc(NC(=O)c2ccc(CN3CC[C@H](N(C)C)C3)c(C(F)(F)F)c2)cc1Nc1nccc(-c2cncnc2)n1 [Bafetinib (INNO-406)],1.13 ± 0.047
12,CCCN1CCCC[C@H]1C(=O)Nc1c(C)cccc1C [Ropivacaine HCl],1.02 ± 0.075
13,CC[C@@H](C)Nc1cc(C(=O)N[C@H]2C[C@H]3CC[C@@H](C2)N3c2ccc(C(=O)C3CC3)cn2)c(C)cc1C(N)=O,0.213 ± 0.014
14,O=C(O)Cn1nnc(-c2cc(N3CCC(Oc4cc(F)ccc4Br)CC3)no2)n1,1.05 ± 0.024
15,CC(C)(C)c1cc(/C=C(\C#N)C(N)=S)cc(C(C)(C)C)c1O [Tyrphostin AG 879],1.04 ± 0.053
16,FC(F)(F)Oc1ccc2nc(-c3ccc(OCCOCCOc4ccc(-c5nc6ccc(OC(F)(F)F)cc6[nH]5)nc4)cn3)[nH]c2c1,0.708 ± 0.0018
17,O=C(O)CCCc1c[nH]c2ccccc12 [3-Indolebutyric acid (IBA)],1.11 ± 0.1
18,OCc1c[nH]c2ccccc12 [Indole-3-carbinol],1.007 ± 0.0087
19,O=C(/C=C/c1ccc(CN(CCO)CCc2c[nH]c3ccccc23)cc1)NO [LAQ824 (Dacinostat)],0.124 ± 0.015
20,COc1cc(C(=O)N2CCC(N3CCN(C)CC3)CC2)ccc1Nc1ncc2c(n1)N(C)c1ccccc1C(=O)N2C,1.02 ± 0.019

row,Structure (SMILES),relative cell viability
1,Cc1cc(F)c(Nc2ncnc3cc(OCc4ccccc4)ccc23)cc1O,1.17 ± 0.027
2,CC(NC(=O)C(Cc1ccccc1)NC(=O)OCc1ccccc1)C(=O)CF (centres undefined),0.951 ± 0.043
3,CC(C)C[C@H](NC(=O)[C@H](CCc1ccccc1)NC(=O)CN1CCOCC1)C(=O)N[C@@H](Cc1ccccc1)C(=O)N[C@@H](CC(C)C)C(=O)[C@@]1(C)CO1 [Carfilzomib (PR-171)],0.193 ± 0.016
4,COC[C@H](NC(=O)c1cnc(C)s1)C(=O)N[C@@H](COC)C(=O)N[C@@H](Cc1ccccc1)C(=O)[C@@]1(C)CO1 [Oprozomib (ONX 0912)],0.123 ± 0.005
5,COc1ccc(C[C@H](NC(=O)[C@H](C)NC(=O)CN2CCOCC2)C(=O)N[C@@H](Cc2ccccc2)C(=O)[C@@]2(C)CO2)cc1,0.1525 ± 0.00028
6,COC(=O)[C@H](Cc1ccccc1)NC(=O)[C@@H](N)CC(=O)O [Aspartame],1.09 ± 0.15
7,CC(C)C[C@H](NC(=O)[C@H](Cc1ccccc1)NC(=O)c1cnccn1)B(O)O [Bortezomib (PS-341)],0.329 ± 0.066
8,CC(C)N(C[C@H]1O[C@@H](n2cnc3c(N)ncnc32)[C@H](O)[C@@H]1O)[C@H]1C[C@@H](CCc2nc3cc(C(C)(C)C)ccc3[nH]2)C1,1.12 ± 0.029
9,C[C@H]1O[C@@H](O[C@H]2[C@@H](O)C[C@H](O[C@H]3[C@@H](O)C[C@H](O[C@H]4CC[C@@]5(C)[C@H](CC[C@@H]6[C@@H]5C[C@@H](O)[C@]5(C)[C@@H](C7=CC(=O)OC7)CC[C@]65O)C4)O[C@@H]3C)O[C@@H]2C)C[C@H](O)[C@@H]1O [Digoxin],0.0999 ± 0.0026
10,C[C@H]1Oc2cc(cnc2N)-c2c(nn(C)c2C#N)CN(C)C(=O)c2ccc(F)cc21,1.12 ± 0.049
11,Cn1cc(C2=C(c3cn(CCCSC(=N)N)c4ccccc34)C(=O)NC2=O)c2ccccc21 [Ro 31-8220 Mesylate],1.05 ± 0.1
12,C/C(=N\NC(=O)c1cccc(S(=O)(=O)N2CCOCC2)c1)c1cc(Cl)ccc1O,1.08 ± 0.014
13,COc1ccc(S(=O)(=O)N(C(C)=O)c2ccccc2/C=C/c2cc[n+]([O-])cc2)cc1,0.855 ± 0.05
14,NC[C@@](O)(c1ccc(Cl)cc1)c1ccc(-c2cn[nH]c2)cc1,0.23 ± 0.029
15,COc1c(C)cnc(Cn2cnc3c(Cl)nc(N)nc32)c1C,0.19 ± 0.017
16,O=C(Cc1cccc(OC(F)(F)F)c1)Nc1ccc(CCCCc2nnc(NC(=O)Cc3ccccn3)s2)nn1,1.04 ± 0.35
17,O=C1NC(=O)C(c2cnc3ccccn23)=C1c1cn2c3c(cc(F)cc13)CN(C(=O)N1CCCCC1)CC2,1.28 ± 0.1
18,COc1ccccc1S(=O)(=O)Nc1ccc2c(c1)CN(C)C(=O)N2,0.881 ± 0.091
19,Cc1ncc(CCCN(C)C)cc1Nc1ncc2c(n1)-c1ccc(C(F)(F)F)cc1NC(=S)C2,0.81 ± 0.023
